Values joined by “and” are separate entries in the source; they are usually repeats but may differ in a detail not shown here. Equal values may be shown once. Compounds without any hit were thinned out: in the full panel of roughly 83,000, 20% have a hit.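 Growth was measured after 48 h exposure to one concentration of compound in 96-well plates. Values under 10 count as active.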 Some structures have more than one record in an assay (separate samples or runs), and their calls can disagree. Active and inactive are the calls of the source.
The compounds below were run on HCT-15 colon (assay: NCI-60 one-dose screen, 48 h (100 = growth as untreated, 0 = no growth, -100 = all killed)). Conditions: 10 µM unless noted.
Procedure: Growth inhibition of the HCT-15 human tumor cell line is measured as a screen for anti-cancer activity. Cells are grown in 96 well plates and exposed to the test compound for 48 hours. Compounds are tested at a single concentration, which is 10^-5 M for most compounds. The reported endpoint is percent growth (GI% or GIPRCNT), where numbers from 0 - 100% represent growth inhibition, and numbers from -100% - 0 represent cell death. For example, a value of 40 represents 60% growth inhibition. A value of 0 means no net growth occurred over the course of the experiment. A value of -40 indicates 40% of cells at the beginning of the experiment died by the end of the experiment. A value of -100 means all cells are dead at the end of the experiment.
NCI-60 Human Tumor Cell Lines Screen was performed using the standard one-dose NCI protocol, which is described in more detail at https://dtp.cancer.gov/discovery_development/nci-60/default.htm.
Compounds with GIPRCNT values below 10 were considered active. Activity score was based on GIPRCNT using the following formula: […]
Score is 0 for GIPRCNT values of 100 or above, 50 for GIPRCNT values of 0, and 100 for GIPRCNT values of -100.

| Structure (SMILES) | growth |
| --- | --- |
| O=C(c1ccccc1)C(Br)[N+](=O)[O-] (stereo not given) | 78.1% (inactive) |
| O=C1Nc2ccc(Br)cc2C1=O | 100% (inactive) |
| O=C(Nc1ccc(Cl)c(Cl)c1)OCc1ccco1 | 29.7% (inactive) |
| CC(CSc1n[nH]c(=S)s1)c1ccccc1 (stereo not given) | 110% (inactive) |
| Clc1ccccc1C(c1ccccc1)(c1ccccc1)n1ccnc1 | 22.9% (inactive) |
| CC1C(c2ccccc2)OCCN1C(=S)Nc1ccc(S(=O)(=O)N2CCCCC2)cc1 (stereo not given) | 97.2% (inactive) |
| CC(C)(C)CC(C)(C)c1ccc(OCCOCCSC(=N)N)cc1 | 0.972% (active) |
| Cc1cc(C(=C2C=CC(=Nc3ccccc3)C=C2)c2ccc(Nc3ccccc3)cc2)ccc1N | -31.7% (active) |
| Cc1oc2c(C)c3oc(=O)cc(C)c3cc2c1CCl | 91.8% (inactive) |
| CCCCCCCCCCCCSC(=N)N | -21.4% (active) |
| O/N=C1\c2ccccc2-c2ccc(F)cc21 | 74.6% (inactive) |
| COc1cc(/C=C/c2ccnc3ccccc23)cc(OC)c1OC | 32.5% (inactive) |
| CN(C)c1ccc2cc3c(cc2c1)Oc1ccccc1N3.[Cl][Zn][Cl] | 48.5% (inactive) |
| CCCCCCCCCCCCCCCCCC1=NCCCN1CCO | 94% (inactive) |
| O=C(O)c1cccc2cccc(-c3c4ccc(=O)c(O)c-4oc4c(O)c(O)ccc34)c12 | 105% (inactive) |
| Oc1ccc(Br)cc1Sc1cc(Br)ccc1O | 36.6% (inactive) |
| COC1CC(C)C(OC)c2cc(O)cc(c2O)NC(=O)/C(C)=C/C=C\C(C)C(OC(N)=O)/C(C)=C\C(C)C1OC (stereo not given) | 5.82% (active) |
| OC(c1cc(-c2ccc(C(F)(F)F)cc2)nc(C(F)(F)F)c1)C1CCCCN1 (stereo not given) | -36.1% (active) and -65.7% (active) and 14.6% (inactive) |
| CC(C)(C)c1ccc(O)c(-c2ccccc2)c1 | 102% (inactive) |
| Oc1c(Cl)cc(Cl)cc1C(c1cc(Cl)cc(Cl)c1O)C(Cl)(Cl)Cl | 2.87% (active) |

| Structure (SMILES) | growth |
| --- | --- |
| CCCCCCCCCCCCN1C(C)=CS/C1=C\C=C\c1scc(C)[n+]1CCCCCCCCCCCC | 56.6% (inactive) |
| CC(=O)N1CC(=O)NC1=S | 99.9% (inactive) |
| CC1(C)CCCC2=C1C(=O)N(SC(Cl)(Cl)Cl)C2=O | 85.9% (inactive) |
| CC(C)=C1C=C2CC[C@@H]3[C@](C)(CCC[C@@]3(C)C(=O)O)[C@H]2CC1 | 98% (inactive) |
| Cc1cc2cccnc2c2ncccc12 | 37% (inactive) |
| Cn1c(-c2ccccc2)c(/C=C/C2=[N+](C)c3ccccc3C2(C)C)c2ccccc21 | 38.9% (inactive) |
| NNc1cccc([N+](=O)[O-])c1 | 101% (inactive) |
| NC(=S)N/N=C\c1nccc2c(C(F)(F)F)cccc12 | 28.6% (inactive) |
| O=C(O)c1cc2c(s1)C(=O)c1sccc1C2=O | -59.3% (active) |
| Nc1ccc(C(=O)/C=C/c2ccccc2)cc1 | 87% (inactive) |
| COc1cc([C@@H]2c3cc4c(cc3[C@H](OC3OC5COC(c6ccccc6)OC5C(O)C3O)[C@H]3COC(=O)[C@H]23)OCO4)cc(OC)c1OC (stereo not given in full) | 41.1% (inactive) |
| CCCCCCCCCCCC[n+]1ccc2ccccc2c1 | 25% (inactive) |
| O=[N+]([O-])CC(O)c1ccccc1 (stereo not given) | 96.6% (inactive) |
| O=C(/C=C/C(Cl)(Cl)Cl)Nc1ccc(Cl)cc1 | 88.3% (inactive) |
| O=Nc1ccc2ccccc2c1O | 66.5% (inactive) |
| N#CC(=C1SCS1)[N+](=O)[O-] | 12.3% (inactive) |
| O=C(c1ccccc1)N(CCCl)C(=O)N(CCCl)C(=O)c1ccccc1 | 99.4% (inactive) |
| CN1CSC(=S)N(Cc2ccccc2)C1 | 84.8% (inactive) |
| CCOC(=O)/C(=C\c1ccc2ccccc2c1)P(=O)(OCC)OCC | 2.93% (active) |
| O=C1C=CC(=O)N1C1CCCCCCCCCCC1 | 88.6% (inactive) |
